Experimental data from PubChem BioAssay (NCI).
Where “and” joins values, the source holds several entries; their conditions need not be identical. Identical values can stand only once. The panel holds about 79,000 compounds, 15% with a hit somewhere; the sample as a whole holds those more often. Some compounds were tested as several samples or in several runs, with calls that do not always agree. Calls of active or inactive are those of the source. Cut-off read from the data, not from the text of the source: active = growth inhibition above about 70%; inactive = the rest.

Test: NCI Yeast Anticancer Drug Screen. Data for the mec2-1 strain (AID 157)
Details: S. cerevisiae mec2-1 strain, stronger effect = higher value
Experimental: Growth inhibition of yeast strains with defined genetic alterations is measured as a screen for potential anti-cancer activity. Selected strains with alterations in DNA damage repair or cell cycle control were exposed to compounds and growth inhibition was measured relative to vehicle treated controls. The strain used in this assay is mec2-1

[1] = at 5.0 µM (retest, dose inferred, filed as 0.5)
[2] = at 50.0 µM (retest, dose inferred, filed as 5.0)

**Q.** Which growth inhibition [1] does the source give for CC(C)CC(Nc1c(O)ccc2ccccc12)C(=O)O (configuration not stated) here?
**A.** 0% (inactive)

**Q.** What about the growth inhibition [2] of the same compound?
**A.** 99% (active)

**Q.** And the growth inhibition (at 50.0 µM)?
**A.** 99.4% (active)

**Q.** For CCCCCCCN, which growth inhibition [1] is on record?
**A.** -9% (inactive)

**Q.** What about the growth inhibition [2] of the same compound?
**A.** 85% (active)

**Q.** And the growth inhibition (at 50.0 µM)?
**A.** 20.9% (inactive)

**Q.** What does the source list for Cn1c2ccccc2c(=O)c2ccccc21?
**A.** growth inhibition [1]: 23% (inactive); growth inhibition [2]: 9% (inactive); growth inhibition (at 50.0 µM): -18.9% (inactive) and 13.4% (inactive)

**Q.** What does the source list for O=NC1C(Cl)C2CC1C1C(Br)C(Br)CC21 (configuration not stated)?
**A.** growth inhibition [1]: 23% (inactive) and 4% (inactive); growth inhibition [2]: 2% (inactive) and 22% (inactive); growth inhibition (at 50.0 µM): 1.4% (inactive) and 32.1% (inactive) and 34% (inactive)

**Q.** Which growth inhibition [1] does the source give for NS(=O)(=O)c1ccc(Nc2c3ccccc3nc3c(C(=O)N4CCN(CCO)CC4)cccc23)cc1 here?
**A.** 39% (inactive)

**Q.** And the growth inhibition [2]?
**A.** 39% (inactive)

**Q.** And the growth inhibition (at 50.0 µM)?
**A.** 40.7% (inactive)

**Q.** For NCC(=O)OCN1C(=O)C2C3C=CC(C2C1=O)C1C2C(=O)N(COC(=O)CN)C(=O)C2C31 (configuration not stated), which growth inhibition [1] is on record?
**A.** 20% (inactive)

**Q.** And the growth inhibition [2]?
**A.** 39% (inactive)

**Q.** And the growth inhibition (at 50.0 µM)?
**A.** 8.65% (inactive) and -62% (inactive)

**Q.** For Clc1ccc(CNNCc2ccc(Cl)cc2)cc1, which growth inhibition [1] is on record?
**A.** 0% (inactive)

**Q.** What about the growth inhibition [2] of the same compound?
**A.** 96% (active)

**Q.** What about the growth inhibition (at 50.0 µM) of the same compound?
**A.** -3.05% (inactive) and -2.3% (inactive)

**Q.** With O=C1/C(=C/c2ccc(Cl)cc2)CNC/C1=C\c1ccc(Cl)cc1 as the compound, how does the growth inhibition [1] read?
**A.** 76% (active) and 48% (inactive)

**Q.** And the growth inhibition [2]?
**A.** 87% (active) and 78% (active)

**Q.** What about the growth inhibition (at 50.0 µM) of the same compound?
**A.** 81.8% (active) and 89.5% (active)

**Q.** With Fc1ccc(NC(=S)SCc2ccc3c(c2)OCO3)cc1 as the compound, how does the growth inhibition [1] read?
**A.** 1% (inactive)

**Q.** And the growth inhibition [2]?
**A.** 99% (active)

**Q.** And the growth inhibition (at 50.0 µM)?
**A.** 98.5% (active)

**Q.** Which results are given for CC(=O)Nc1c(Cl)c(Cl)c2c(c1Cl)Cc1cc(Cl)ccc1-2?
**A.** growth inhibition [1]: 99% (active); growth inhibition [2]: 99% (active); growth inhibition (at 50.0 µM): 98% (active)

**Q.** What does the source list for O=c1c(O)cccc2cc(O)c(O)c(O)c12?
**A.** growth inhibition [1]: -22% (inactive) and 25% (inactive); growth inhibition [2]: 94% (active) and 98% (active); growth inhibition (at 50.0 µM): 91.4% (active) and 91.2% (active)

**Q.** With O=[N+]([O-])C(/C=C(\Cl)[N+](=O)[O-])=C(Nc1ccccc1)Nc1ccccc1 as the compound, how does the growth inhibition [1] read?
**A.** -7% (inactive)

**Q.** And the growth inhibition [2]?
**A.** 99% (active)

**Q.** What about the growth inhibition (at 50.0 µM) of the same compound?
**A.** 88.2% (active)

**Q.** With O=c1c(Cl)c(Cl)cnn1CCCl as the compound, how does the growth inhibition [1] read?
**A.** 9% (inactive)

**Q.** And the growth inhibition [2]?
**A.** 48% (inactive)

**Q.** What about the growth inhibition (at 50.0 µM) of the same compound?
**A.** 17.6% (inactive)

**Q.** Which results are given for NC(CCCCNC(=O)c1ccccc1)C(=O)O (configuration not stated)?
**A.** growth inhibition [1]: 3% (inactive); growth inhibition [2]: 2% (inactive); growth inhibition (at 50.0 µM): 5.85% (inactive) and -22.1% (inactive)
